The supplement of paper PMC10515830
Counter-ions that a name gives are not always drawn.

Experiments:
Settings in all cases: 10 µM; exposure time 6 h
[1] = tested on: Danio rerio larvae (5 dpf); assay: difference in excitability vs DMSO (percentage points); higher = more excitable than DMSO
How it was run: (§1)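 In 96-well plates, 48 wild-type zebrafish larvae aged 5 dpf per compound received 100 µL egg water with library compound at 10 µM final for 6 h. Three hours into this, a 3-h programme of moving lines and 100 ms, 400Hz tones ran at 28.5 ℃ while plates were photographed every 6 s. Z-LaP Tracker scored the behaviours, and each is given as the compound mean minus the vehicle control mean in percentage points.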

[2] = tested on: Danio rerio larvae (5 dpf); assay: difference in startle response vs DMSO (percentage points); higher = stronger startle than DMSO
How it was run: as §1

[3] = tested on: Danio rerio larvae (5 dpf); assay: difference in activity during first hour vs DMSO (percentage points); higher = more activity than DMSO
How it was run: as §1

[4] = tested on: Danio rerio larvae (5 dpf); assay: difference in habituation to acoustic stimuli vs DMSO (percentage points); higher = more habituation than DMSO
How it was run: as §1

[5] = tested on: Danio rerio larvae (5 dpf); assay: difference in combined optomotor response to red, green and blue moving lines vs DMSO (percentage points); higher = stronger optomotor response than DMSO
How it was run: as §1

| SMILES | difference in excitability [1] | difference in startle response [2] | difference in activity during first hour [3] | difference in habituation to acoustic stimuli [4] | difference [5] |
| --- | --- | --- | --- | --- | --- |
| C[C@H]1[C@H](NC(=O)/C(=N\OC(C)(C)C(=O)O)c2csc(N)n2)C(=O)N1S(=O)(=O)O [Aztreonam] | -7.88 | 8.41 | 8.84 | 5.95 | -0.4 |
| C[C@H]1C[C@@H]2[C@H]([C@@H](O)C[C@@]3(C)[C@H]2CC[C@]3(O)C(=O)CO)[C@@]2(C)C=CC(=O)C=C12 [Methylprednisolone] | 2.35 | 0.227 | 10.3 | -3.19 | 9.29 |
| CC(C)(O)CNc1nc(Nc2ccnc(C(F)(F)F)c2)nc(-c2cccc(C(F)(F)F)n2)n1 [Enasidenib] | 15.7 | -3.05 | 12.8 | -6.3 | 2.71 |
| CC(=O)Nc1cccc(-n2c(=O)n(C3CC3)c(=O)c3c(Nc4ccc(I)cc4F)n(C)c(=O)c(C)c32)c1 [Trametinib] | 9.81 | 0.301 | 6.06 | 2.09 | 6.51 |
| Cc1c(OCC(F)(F)F)ccnc1C[S+]([O-])c1nc2ccccc2[nH]1 (stereo not given) [Lansoprazole] | 8.61 | -2.87 | 1.57 | -2.95 | 6.61 |
| CC#C[C@]1(O)CC[C@H]2[C@@H]3CCC4=CC(=O)CCC4=C3[C@@H](c3ccc(N(C)C)cc3)C[C@@]21C [Mifepristone] | 10.2 | -2.97 | -9.36 | 0.759 | 4.72 |
| N[C@@H](Cc1cc(I)c(Oc2cc(I)c(O)c(I)c2)c(I)c1)C(=O)O [L-Thyroxine] | 12.1 | -4.02 | 7.61 | -1.15 | 1.95 |
| CC(=O)OCC[N+](C)(C)C [Acetylcholine (chloride)] | 5.65 | 0.34 | -8.36 | 2.23 | -4.37 |
| Cc1ccccc1N1C(=O)c2cc(S(N)(=O)=O)c(Cl)cc2NC1C (stereo not given) [Metolazone] | 5.2 | 4.85 | -12.7 | 0.578 | 1.31 |
| COc1ccc(-c2ccc3cc(C(=O)O)ccc3c2)cc1C12CC3CC(CC(C3)C1)C2 [Adapalene] | -8.45 | 3.9 | -0.172 | -5 | 3.86 |
| O=C(O)Cc1ccccc1Nc1c(Cl)cccc1Cl [Diclofenac (sodium salt)] | 17.2 | -1.39 | 2.16 | -5.15 | 2.67 |
| C=CC1=C(C(=O)O)N2C(=O)[C@@H](NC(=O)/C(=N\O)c3csc(N)n3)[C@H]2SC1 [Cefdinir] | 6.83 | 5.77 | 6.72 | -1.11 | 4.15 |
| CC1=C(C(=O)O)N2C(=O)[C@@H](NC(=O)[C@H](N)c3ccc(O)cc3)[C@H]2SC1 [Cefadroxil (hydrate)] | 4.89 | -1.88 | 6.54 | -3.34 | 7.44 |
| C=C1CCN([C@H](C)[C@](O)(Cn2cncn2)c2ccc(F)cc2F)CC1 [Efinaconazole] | 14.8 | -1.57 | -5.8 | -7.46 | 1.58 |
| Clc1ccccc1C(c1ccccc1)(c1ccccc1)n1ccnc1 [Clotrimazole] | -0.151 | 4.37 | -19.1 | -10.2 | -12.6 |
| CNC[C@H](O)c1ccc(O)c(O)c1 (racemic) [(±)-Epinephrine (hydrochloride)] | -0.953 | -6 | 37.7 | -7.58 | 4.53 |
| C[N+]1(C)[C@@H]2CC[C@H]1C[C@@H](OC(=O)C(O)c1ccccc1)C2 (stereo not given in full) [Methylhomatropine (bromide)] | 5.63 | 0.325 | 2.46 | 1.2 | -3.01 |
| O=C(NC1CCN(CCCCC2(C(=O)NCC(F)(F)F)c3ccccc3-c3ccccc32)CC1)c1ccccc1-c1ccc(C(F)(F)F)cc1 [Lomitapide] | 17 | -3.26 | -7.94 | -2.68 | -5.57 |
| Cc1ccnc2c1NC(=O)c1cccnc1N2C1CC1 [Nevirapine] | 0.772 | 3.61 | -2.89 | -2.11 | -3.5 |
| CC(C)OC(=O)CCC/C=C\C[C@@H]1[C@@H](/C=C/C(F)(F)COc2ccccc2)[C@H](O)C[C@@H]1O [Tafluprost] | 10.1 | -0.187 | -16 | 12.5 | -4.17 |
| CCC(=O)O[C@]1(C(=O)CCl)[C@@H](C)C[C@H]2[C@@H]3CCC4=CC(=O)C=C[C@]4(C)[C@@]3(F)[C@@H](O)C[C@@]21C [Clobetasol Propionate] | 2.04 | -8.98 | 19.3 | 0.438 | 4.92 |
| CC[C@@H]([C@H](C)O)n1ncn(-c2ccc(N3CCN(c4ccc(OC[C@@H]5CO[C@@](Cn6cncn6)(c6ccc(F)cc6F)C5)cc4)CC3)cc2)c1=O [Posaconazole] | 9.26 | -3.5 | 4.34 | -1.56 | 5.63 |
| CCC1=C[C@@H]2CN(C1)Cc1c([nH]c3ccccc13)[C@@](C(=O)OC)(c1cc3c(cc1OC)N(C)[C@H]1[C@@](O)(C(=O)OC)[C@H](OC(C)=O)[C@]4(CC)C=CCN5CC[C@]31[C@@H]54)C2 [Vinorelbine (tartrate)] | 11.6 | -5.75 | 3.25 | -2.19 | -4.51 |
| NCCCCCC(=O)O [6-Aminocaproic Acid] | 8.15 | -0.142 | 5.22 | 0.269 | 3.43 |

| SMILES | difference in excitability [1] | difference in startle response [2] | difference in activity during first hour [3] | difference in habituation to acoustic stimuli [4] | difference [5] |
| --- | --- | --- | --- | --- | --- |
| CC(=O)NCCCS(=O)(=O)O [Acamprosate (calcium salt)] | 5.62 | 1.29 | -8.55 | 7.23 | 4.69 |
| COc1ccc2cc(CCC(C)=O)ccc2c1 [Nabumetone] | 0.732 | -0.884 | 1.19 | -1.53 | 0.192 |
| C[C@]12CCC3=C4CCC(=O)C=C4CC[C@H]3[C@@H]1CC[C@@]2(O)CC#N [Dienogest] | 6.14 | -3.1 | 11.2 | 4.78 | 1.22 |
| O=C(CCCN1CCC(O)(c2ccc(Cl)cc2)CC1)c1ccc(F)cc1 [Haloperidol] | 17.7 | -2.56 | 12.4 | -7.67 | -5.9 |
| CO[C@H]1C[C@@H]2CC[C@@H](C)[C@@](O)(O2)C(=O)C(=O)N2CCCC[C@H]2C(=O)O[C@H]([C@H](C)C[C@@H]2CC[C@@H](OC(=O)C(C)(CO)CO)[C@H](OC)C2)CC(=O)[C@H](C)/C=C(\C)[C@@H](O)[C@@H](OC)C(=O)[C@H](C)C[C@H](C)/C=C/C=C/C=C/1C [Temsirolimus] | 7.02 | -6.86 | -1.53 | 4.35 | 0.433 |
| C[C@H](N)[C@H](O)c1cccc(O)c1 [Metaraminol (tartrate)] | 3.23 | 5.35 | -15.4 | -0.886 | -6.91 |
| Cn1nnc2c(C(N)=O)ncn2c1=O [Temozolomide] | -3.41 | 0.671 | -3.71 | 1.66 | 5.77 |
| Nc1cccc2c1C(=O)N(C1CCC(=O)NC1=O)C2=O (stereo not given) [Pomalidomide] | 0.1 | 2.2 | 0.787 | 2.64 | 1.26 |
| C[C@H]1O[C@H](O[C@H]2[C@H](O)[C@@H](O)[C@@H](O[C@H]3[C@H](O)[C@@H](O)C(O)O[C@@H]3CO)O[C@@H]2CO)[C@H](O)[C@@H](O)[C@@H]1N[C@H]1C=C(CO)[C@@H](O)[C@H](O)[C@H]1O (stereo not given in full) [Acarbose] | 11 | -8.81 | -0.68 | -4.5 | 4.03 |
| CNS(=O)(=O)Cc1ccc2[nH]cc(CCN(C)C)c2c1 [Sumatriptan (succinate)] | 7.61 | 3.38 | -12.9 | 5.35 | -4.54 |
| CCO/N=C(\C(=O)N[C@@H]1C(=O)N2C(C(=O)[O-])=C(Sc3nc(-c4cc[n+](C)cc4)cs3)CS[C@H]12)c1nsc(NP(=O)(O)O)n1 | 2.56 | 0.685 | 4.29 | -3.93 | -5.35 |
| CCC1=C(C)CN(C(=O)NCCc2ccc(S(=O)(=O)NC(=O)N[C@H]3CC[C@H](C)CC3)cc2)C1=O [Glimepiride] | -3.07 | 2.59 | 2.62 | 3.43 | -2.24 |
| CCC(C)n1ncn(-c2ccc(N3CCN(c4ccc(OCC5COC(Cn6cncn6)(c6ccc(Cl)cc6Cl)O5)cc4)CC3)cc2)c1=O (stereo not given) [Itraconazole] | 15.4 | -0.629 | -2.15 | -5.43 | 4.73 |
| CC1(C)O[C@@H]2C[C@H]3[C@@H]4C[C@H](F)C5=CC(=O)C=C[C@]5(C)[C@H]4[C@@H](O)C[C@]3(C)[C@]2(C(=O)CO)O1 [Flunisolide] | 4.3 | -3.48 | 6.73 | 1.9 | 3.28 |
| NCCc1ccc(O)c(O)c1 [Dopamine (hydrochloride)] | 4.19 | -3.68 | 12.6 | 4.17 | 2.15 |
| CO[C@@]1(NC(=O)Cc2cccs2)C(=O)N2C(C(=O)O)=C(COC(N)=O)CS[C@@H]21 [Cefoxitin (sodium salt)] | 2.72 | 3.22 | 3 | 1.06 | 10.4 |
| CN1CCN(CCCN2c3ccccc3Sc3ccc(C(F)(F)F)cc32)CC1 [Trifluoperazine (hydrochloride)] | 11.8 | -1.73 | 23.8 | -10.9 | -0.14 |
| Cc1ncc([N+](=O)[O-])n1CC(C)O (stereo not given) [Secnidazole] | 4.12 | -1.25 | 19.9 | -6.46 | 6.66 |
| COc1cc2c(cc1OC)C(=O)C(CC1CCN(Cc3ccccc3)CC1)C2 (stereo not given) [Donepezil] | 12 | -0.487 | -0.402 | -0.748 | -2.38 |
| C[C@@H]1[C@H](O)[C@@H](C)/C=C/C=C/C=C/C=C/C=C/C=C/C=C/[C@H](O[C@@H]2O[C@H](C)[C@@H](O)[C@H](N)[C@@H]2O)C[C@@H]2O[C@](O)(C[C@@H](O)C[C@@H](O)[C@H](O)CC[C@@H](O)C[C@@H](O)CC(=O)O[C@H]1C)C[C@H](O)[C@H]2C(=O)O [Amphotericin B] | -0.355 | 0.384 | 4.13 | -0.401 | 1.13 |
| COCCCC/C(=N\OCCN)c1ccc(C(F)(F)F)cc1 [Fluvoxamine (maleate)] | 13.2 | -1.76 | -21.1 | -3.73 | 5.3 |
| CCOC(=O)c1ncn2c1CN(C)C(=O)c1cc(F)ccc1-2 [Flumazenil] | 3.25 | 7.64 | 0.681 | 2.54 | 3.91 |
| CN(C)C(=O)c1cc2cnc(Nc3ccc(N4CCNCC4)cn3)nc2n1C1CCCC1 | 10.3 | -7.97 | 2.64 | -2.12 | 0.1 |
